From PubChem BioAssay (EPA / NIEHS) come the findings set out here.

Active and inactive are the calls of the source. How the source made its calls: active means hit-call score of the fitted dose curve at least 0.9, where 1 is the maximum; inactive means score below 0.9.

Paired box protein Pax-6 (Homo sapiens), sequence (P26367 whole entry, looked up): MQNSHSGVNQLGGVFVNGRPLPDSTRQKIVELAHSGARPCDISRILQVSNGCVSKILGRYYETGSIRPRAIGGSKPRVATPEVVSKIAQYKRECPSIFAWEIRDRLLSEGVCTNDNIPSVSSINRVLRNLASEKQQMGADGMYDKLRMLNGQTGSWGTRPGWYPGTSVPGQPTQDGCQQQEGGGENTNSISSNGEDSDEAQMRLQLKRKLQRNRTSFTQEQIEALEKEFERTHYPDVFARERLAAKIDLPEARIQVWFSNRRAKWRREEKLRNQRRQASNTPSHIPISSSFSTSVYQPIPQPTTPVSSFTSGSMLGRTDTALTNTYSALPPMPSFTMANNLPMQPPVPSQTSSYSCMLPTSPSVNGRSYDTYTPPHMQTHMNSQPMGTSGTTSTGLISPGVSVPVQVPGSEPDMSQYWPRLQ

Test system in one experiment: not listed separately
Description: ATG_PBREM_CIS: Attagene CIS-FACTORIAL HepG2 Assay for human Phenobarbital-responsive Enhancer Module (PBREM) (AID 2282955). The following applies: HepG2 PBREM cis-reporter, Attagene multiplexed transcription; actives raise or lower the signal. Summed up:
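HepG2 cells transiently transfected with multiple cis-regulated reporter transcription units; endogenous factor activity at the PBREM element measured as reporter mRNA 24 h after dosing, via RT-PCR and capillary electrophoresis of fluorescent fragments; bidirectional fitting versus DMSO.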
Consider `Cn1c(-c2ccccc2)cc(-c2ccccc2)[n+]1C`, for which the result was inactive.

For `CC(C)C1(C)N=C(c2ncccc2C(=O)O)NC1=O` (stereo not given), the result was inactive.

With `COc1ccc(-c2ccccc2)cc1NNC(=O)OC(C)C`, the AC50 was 15.9 µM (active).

As for `CC(C)=CC1C(C(=O)OCc2coc(Cc3ccccc3)c2)C1(C)C` (stereo not given), the AC50 is 14.6 µM (active).

For `CCSC(=O)N1CCCCCC1`, the result was inactive.

Take `OC(c1ccc(Cl)cc1)(c1ccc(Cl)cc1)C(Cl)(Cl)Cl`: the outcome was inactive.

Consider `CCOP(=O)(OCC)Oc1nc(Cl)c(Cl)cc1Cl`, for which the result was inactive.

Consider `CC1(C)C(C=C(Cl)Cl)C1C(=O)OC(C#N)c1cccc(Oc2ccccc2)c1` (stereo not given), for which the AC50 is 13.1 µM (active).

`COC(=O)NS(=O)(=O)c1ccc(N)cc1`: the result was inactive.

Turning to `Cc1cc(C)nc(Nc2ccccc2)n1`, the AC50 is 50 µM (active).

Take `CNC(=O)Oc1cccc2ccccc12`: the result was inactive.

In the case of `O=C(O)c1c(Cl)ccc2cc(Cl)cnc12`, the result was inactive.

Consider `O=C1C2CC=CCC2C(=O)N1SC(Cl)(Cl)Cl` (stereo not given), for which the result was inactive.

For the compound `CCCCOCN(C(=O)CCl)c1c(CC)cccc1CC`, the AC50 is 0.888 µM (active).

As to `CCC(C)n1c(=O)[nH]c(C)c(Br)c1=O` (stereo not given), the outcome was inactive.

Take `Cc1c(COC(=O)[C@@H]2[C@H](/C=C(\Cl)C(F)(F)F)C2(C)C)cccc1-c1ccccc1`: the AC50 is 11.4 µM (active).

`CCNP(=S)(OC)O/C(C)=C/C(=O)OC(C)C` (stereo not given): the AC50 was 14.7 µM (active).

With `CCCN(CC)CC1COC2(CCC(C(C)(C)C)CC2)O1` (stereo not given), the AC50 was 16.1 µM (active).

Take `CC(C)Nc1nc(Cl)nc(NC(C)C)n1`: the outcome was inactive.

With `Cc1ccc(N=CN(C)C=Nc2ccc(C)cc2C)c(C)c1`, the outcome was inactive.

`CN/C(=N\[N+](=O)[O-])NCc1cnc(Cl)s1`: the result was inactive.

As for `O=P(O)(O)CCCl`, the result was inactive.

As for `CCOC(=O)C(C)OC(=O)c1cc(Oc2ccc(C(F)(F)F)cc2Cl)ccc1[N+](=O)[O-]` (stereo not given), the AC50 is 19.1 µM (active).

In the case of `Nc1c(Cl)c(F)nc(OCC(=O)O)c1Cl`, the result was inactive.

Another experiment concerns the target Paired box protein Pax-6 (Homo sapiens) (UniProt P26367). Description: ATG_Pax6_CIS: Attagene CIS-FACTORIAL HepG2 Assay for human Paired Box 6 (PAX6) (AID 2282956). The following applies: HepG2 CIS-FACTORIAL PAX6 reporter transcription, RNA readout; actives raise or lower the signal. The method, boiled down:
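HepG2 cells transiently transfected with multiplexed cis-promoter reporter units (endogenous TF activity) were dosed for 24 h. Reporter mRNA was quantified by RT-PCR, 6-FAM labeling, HpaI digestion and capillary electrophoresis; bidirectional fitting versus DMSO baseline.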
On to `Cn1c(-c2ccccc2)cc(-c2ccccc2)[n+]1C`, for which the call was inactive.

Regarding `CC(C)C1(C)N=C(c2ncccc2C(=O)O)NC1=O` (stereo not given), the compound was called inactive.

Take `COc1ccc(-c2ccccc2)cc1NNC(=O)OC(C)C`: the call was inactive.

For `CC(C)=CC1C(C(=O)OCc2coc(Cc3ccccc3)c2)C1(C)C` (stereo not given), the call was inactive.

With `CCSC(=O)N1CCCCCC1`, the call was inactive.

For the compound `COc1cc(Cl)c(OC)cc1Cl`, the compound was classed as inactive.

Consider `OC(c1ccc(Cl)cc1)(c1ccc(Cl)cc1)C(Cl)(Cl)Cl`, for which the compound was classed as inactive.

Consider `CCOP(=O)(OCC)Oc1nc(Cl)c(Cl)cc1Cl`, for which the compound was called inactive.

Turning to `COC(=O)N(C(=O)N1CO[C@@]2(C(=O)OC)Cc3cc(Cl)ccc3C2=N1)c1ccc(OC(F)(F)F)cc1`, the compound was classed as inactive.

`Cc1nc(N(C)C)nc(OC(=O)N(C)C)c1C`: the compound was classed as inactive.

With `CC(C)N1C(=O)c2ccccc2NS1(=O)=O`, the outcome was inactive.

With `Nc1c(Cl)c(Cl)nc(C(=O)O)c1Cl`, the result was inactive.

For the compound `CC1(C)C(C=C(Cl)Cl)C1C(=O)OC(C#N)c1cccc(Oc2ccccc2)c1` (stereo not given), the outcome was inactive.

With `COC(=O)NS(=O)(=O)c1ccc(N)cc1`, the result was inactive.

For `Cc1cc(C)nc(Nc2ccccc2)n1`, the outcome was inactive.

`CNC(=O)Oc1cccc2ccccc12`: the outcome was inactive.

Regarding `O=C(O)c1c(Cl)ccc2cc(Cl)cnc12`, the call was inactive.

Take `O=C1C2CC=CCC2C(=O)N1SC(Cl)(Cl)Cl` (stereo not given): the compound was classed as inactive.

For the compound `Cc1cnc(C2=NC(C)(C(C)C)C(=O)N2)c(C(=O)O)c1` (stereo not given), the outcome was inactive.

Turning to `CCCCOCN(C(=O)CCl)c1c(CC)cccc1CC`, the outcome was inactive.

`COP(=O)(OC)O/C(C)=C/C(=O)N(C)C`: the compound was called inactive.

On to `CCC(C)n1c(=O)[nH]c(C)c(Br)c1=O` (stereo not given), for which the compound was classed as inactive.

For `Cc1c(COC(=O)[C@@H]2[C@H](/C=C(\Cl)C(F)(F)F)C2(C)C)cccc1-c1ccccc1`, the call was inactive.

As for `Clc1cccc(C(Cl)(Cl)Cl)n1`, the outcome was inactive.

Turning to `N#Cc1c[nH]cc1-c1cccc2c1OC(F)(F)O2`, the call was inactive.

Turning to `CCNP(=S)(OC)O/C(C)=C/C(=O)OC(C)C` (stereo not given), the call was inactive.

Consider `CCCN(CC)CC1COC2(CCC(C(C)(C)C)CC2)O1` (stereo not given), for which the AC50 is 21.9 µM (active).

Regarding `CC(C)Nc1nc(Cl)nc(NC(C)C)n1`, the call was inactive.

As to `Cc1ccc(N=CN(C)C=Nc2ccc(C)cc2C)c(C)c1`, the outcome was inactive.

Consider `COCC(C)N(C(=O)CCl)c1c(C)csc1C` (stereo not given), for which the result was inactive.

Regarding `CN/C(=N\[N+](=O)[O-])NCc1cnc(Cl)s1`, the call was inactive.

As for `O=P(O)(O)CCCl`, the compound was classed as inactive.

For `CCOC(=O)C(C)OC(=O)c1cc(Oc2ccc(C(F)(F)F)cc2Cl)ccc1[N+](=O)[O-]` (stereo not given), the result was inactive.

As to `CCOP(=S)(OCC)Oc1nc(Cl)n(C(C)C)n1`, the outcome was inactive.

As for `Nc1c(Cl)c(F)nc(OCC(=O)O)c1Cl`, the result was inactive.

As to `N#CN=C1SCCN1Cc1ccc(Cl)nc1`, the result was inactive.
